The subject of experiment [1] is AAK1. Details: species or system human, MV4-11 + K-562 + COLO205 + SK-N-BE2 + OVCAR-8. The settings on record: read-out: apparent Kd, n = 1.
Experiment [2] concerns CLK1. Details: species or system human, MV4-11 + K-562 + COLO205 + SK-N-BE2 + OVCAR-8. Conditions: read-out: apparent Kd, compound concentrations: 100 nM and 1000 nM (sheet 'Samples'), n = 1.
For experiment [3], the system named is CLK4. Details: species or system human, MV4-11 + K-562 + COLO205 + SK-N-BE2 + OVCAR-8. Conditions: read-out: apparent Kd, compound concentrations: 100 nM and 1000 nM (sheet 'Samples'), n = 1.
Experiment [4] concerns CSNK2A1;CSNK2A3. Details: species or system human, MV4-11 + K-562 + COLO205 + SK-N-BE2 + OVCAR-8. Conditions: read-out: apparent Kd, n = 1.
Experiment [5] relates to CSNK2A2. Details: species or system human, MV4-11 + K-562 + COLO205 + SK-N-BE2 + OVCAR-8. The settings on record: read-out: apparent Kd, n = 1.
Experiment [6] deals with Q6ZSR9 (human, UniProt Q6ZSR9). Details: species or system MV4-11 + K-562 + COLO205 + SK-N-BE2 + OVCAR-8. Conditions: read-out: apparent Kd, n = 1.
Experiment [7] concerns BMP2K. Details: species or system human, MV4-11 + K-562 + COLO205 + SK-N-BE2 + OVCAR-8. The settings on record: read-out: apparent Kd, n = 1.
Experiment [8] deals with FLT4. Details: species or system human, MV4-11 + K-562 + COLO205 + SK-N-BE2 + OVCAR-8. Conditions: read-out: apparent Kd; compound concentrations: 100 nM and 1000 nM (sheet 'Samples'), CATDS: 1.2160517778916E-2; n = 1.
Experiment [9] relates to GAK. Details: species or system human, MV4-11 + K-562 + COLO205 + SK-N-BE2 + OVCAR-8. The settings on record: read-out: apparent Kd; compound concentrations: 100 nM and 1000 nM (sheet 'Samples'), CATDS: 1.5691521545656201E-2; n = 1.
The subject of experiment [10] is GSK3A. Details: species or system human, MV4-11 + K-562 + COLO205 + SK-N-BE2 + OVCAR-8. The settings on record: read-out: apparent Kd; compound concentrations: 100 nM and 1000 nM (sheet 'Samples'), CATDS: 1.8964305572366599E-2; n = 1.
For experiment [11], the system named is GSK3B. Details: species or system human, MV4-11 + K-562 + COLO205 + SK-N-BE2 + OVCAR-8. The settings on record: read-out: apparent Kd; compound concentrations: 100 nM and 1000 nM (sheet 'Samples'), CATDS: 1.5746210655388199E-2; n = 1.
For experiment [12], the system named is MELK. Details: species or system human, MV4-11 + K-562 + COLO205 + SK-N-BE2 + OVCAR-8. Conditions: read-out: apparent Kd, n = 1.
Experiment [13] deals with NUAK1. Details: species or system human, MV4-11 + K-562 + COLO205 + SK-N-BE2 + OVCAR-8. The settings on record: read-out: apparent Kd, n = 1.
For experiment [14], the system named is PAK4. Details: species or system human, MV4-11 + K-562 + COLO205 + SK-N-BE2 + OVCAR-8. Conditions: read-out: apparent Kd, n = 1.
The subject of experiment [15] is PKN1. Details: species or system human, MV4-11 + K-562 + COLO205 + SK-N-BE2 + OVCAR-8. Conditions: read-out: apparent Kd; compound concentrations: 100 nM and 1000 nM (sheet 'Samples'), CATDS: 1.1966323436805501E-2; n = 1.
Experiment [16] relates to PRKAG1. Details: species or system human, MV4-11 + K-562 + COLO205 + SK-N-BE2 + OVCAR-8. Conditions: read-out: apparent Kd, n = 1.
The test system of experiment [17] is RET. Details: species or system human, MV4-11 + K-562 + COLO205 + SK-N-BE2 + OVCAR-8. The settings on record: read-out: apparent Kd, n = 1.
For experiment [18], the system named is SIK2. Details: species or system human, MV4-11 + K-562 + COLO205 + SK-N-BE2 + OVCAR-8. Conditions: read-out: apparent Kd, n = 1.
Setting [19] is: compound concentrations:100 nM and 1000 nM (sheet 'Samples').

Where two headings read alike, the source gives them in different places.

Q6ZSR9, sequence (Q6ZSR9 whole entry, looked up): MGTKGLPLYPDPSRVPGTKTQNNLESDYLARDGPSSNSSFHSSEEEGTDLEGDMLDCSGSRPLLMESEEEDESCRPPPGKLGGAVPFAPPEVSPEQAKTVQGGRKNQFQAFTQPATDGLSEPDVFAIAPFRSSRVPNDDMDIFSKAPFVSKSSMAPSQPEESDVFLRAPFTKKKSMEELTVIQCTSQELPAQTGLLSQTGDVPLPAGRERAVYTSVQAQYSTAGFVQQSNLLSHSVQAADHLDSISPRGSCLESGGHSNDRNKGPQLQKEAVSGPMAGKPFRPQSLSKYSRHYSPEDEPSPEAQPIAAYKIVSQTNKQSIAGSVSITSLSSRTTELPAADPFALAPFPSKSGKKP

`O=C1N=C(NCCCc2ccccc2)S/C1=C\c1ccc2ncccc2c1` [RO4493941-000]: the potency estimated from few doses in [1] (compound concentrations: 100 nM and 1000 nM (sheet 'Samples'), CATDS: 6.7611203009870793E-2) was 1120 nM; in experiment [2] (CATDS: 8.49411754848379E-2), 528 nM; in experiment [3] (CATDS: 0.15877377246004401) it was 105 nM; in [4] (compound concentrations: 100 nM and 1000 nM (sheet 'Samples'), CATDS: 0.35522502931524602), 22 nM; in experiment [5] (compound concentrations: 100 nM and 1000 nM (sheet 'Samples'), CATDS: 0.347313618598384), 22.8 nM; in experiment [6] (compound concentrations: 100 nM and 1000 nM (sheet 'Samples'), CATDS: 7.1931032695021699E-2), 898 nM.
Regarding `COc1cc[nH]c1/C=C1\C(=O)Nc2ccc(F)c(C#CC3(O)CCNCC3)c21.Cl` [RO0282986-001], the potency estimated from few doses in [1] (compound concentrations: 100 nM and 1000 nM (sheet 'Samples'), CATDS: 4.4387438114571E-2) is 51.7 nM; in experiment [7] (compound concentrations: 100 nM and 1000 nM (sheet 'Samples'), CATDS: 9.1500909624849303E-2), 17.8 nM; in [2] (CATDS: 1.0356916336546E-2), 1160 nM; in [3] (CATDS: 1.25074250244867E-2), 634 nM; in [4] (compound concentrations: 100 nM and 1000 nM (sheet 'Samples'), CATDS: 1.42353528510114E-2) it was 450 nM; in experiment [5] (compound concentrations: 100 nM and 1000 nM (sheet 'Samples'), CATDS: 2.2066768869253801E-2) it was 173 nM. Besides, the potency estimated from few doses in experiment [8] is 687 nM; in experiment [9], 356 nM; in experiment [10], 235 nM; in experiment [11], 353 nM; in experiment [12] (compound concentrations: 100 nM and 1000 nM (sheet 'Samples'), CATDS: 1.9967026123172499E-2), 211 nM; in experiment [13] (compound concentrations: 100 nM and 1000 nM (sheet 'Samples'), CATDS: 4.1010981116741001E-2), 58.6 nM. For the same molecule, the potency estimated from few doses is 183 nM in experiment [14] (compound concentrations: 100 nM and 1000 nM (sheet 'Samples'), CATDS: 2.1447100630881601E-2); 720 nM in experiment [15]; 761 nM in experiment [16] (compound concentrations: 100 nM and 1000 nM (sheet 'Samples'), CATDS: 1.1749589380403099E-2); 65.6 nM in [6] (compound concentrations: 100 nM and 1000 nM (sheet 'Samples'), CATDS: 3.8240338432775099E-2); 52 nM in experiment [17] (compound concentrations: 100 nM and 1000 nM (sheet 'Samples'), CATDS: 4.4247015083228598E-2); 581 nM in [18] (compound concentrations: 100 nM and 1000 nM (sheet 'Samples'), CATDS: 1.2903831315266401E-2).
As for `O=C(O)C(F)(F)F.O=c1[nH]ccc2nc(N[C@@H]3CCNC3)nc(Nc3cc(Cl)cc(Cl)c3)c12` [GSK2188764A], the potency estimated from few doses was 114 nM in experiment [1] (setting [19]); 749 nM in [7] (setting [19]); 239 nM in experiment [4] (setting [19]); 585 nM in experiment [5] (setting [19]); 765 nM in experiment [12] (setting [19]); 27.4 nM in experiment [13] (setting [19]). In addition, the potency estimated from few doses is 11 nM in experiment [14] (setting [19]); 799 nM in experiment [16] (setting [19]); 151 nM in [6] (setting [19]); 1350 nM in [17] (setting [19]); 1440 nM in experiment [18] (setting [19]).

The values above are taken from PMC11062922 (Nature Chemical Biology, 2023).
